# Results reported in PubChem BioAssay AID2629 (Broad Institute, 2010).
# The whole screen tested about 320,000 compounds, of which about 1,900 (0.59%) were called active. What follows is part of a selection rich in actives, with near analogues and random picks from the rest. Unmarked numbers belong to inactive results. No stated cut-off is given here; in the data, active means inhibition mostly above about 10% (no sharp cut-off); inactive means mostly below about 6.7%.
# Target: Protein LANA1 (Human herpesvirus 8 type P (isolate GK18)) (UniProt Q9QR71)
# Experiment: blockers of LANA interaction with H2A/H2B – biochemical, FP readout, HTS, primary screen (AID 2629)
# Settings: cell-free LANA-H2A/H2B peptide, fluorescence polarization, stronger effect = higher value, concentration not given here
# Sequence of Protein LANA1 (Human herpesvirus 8 type P (isolate GK18)) (Q9QR71 whole entry, looked up): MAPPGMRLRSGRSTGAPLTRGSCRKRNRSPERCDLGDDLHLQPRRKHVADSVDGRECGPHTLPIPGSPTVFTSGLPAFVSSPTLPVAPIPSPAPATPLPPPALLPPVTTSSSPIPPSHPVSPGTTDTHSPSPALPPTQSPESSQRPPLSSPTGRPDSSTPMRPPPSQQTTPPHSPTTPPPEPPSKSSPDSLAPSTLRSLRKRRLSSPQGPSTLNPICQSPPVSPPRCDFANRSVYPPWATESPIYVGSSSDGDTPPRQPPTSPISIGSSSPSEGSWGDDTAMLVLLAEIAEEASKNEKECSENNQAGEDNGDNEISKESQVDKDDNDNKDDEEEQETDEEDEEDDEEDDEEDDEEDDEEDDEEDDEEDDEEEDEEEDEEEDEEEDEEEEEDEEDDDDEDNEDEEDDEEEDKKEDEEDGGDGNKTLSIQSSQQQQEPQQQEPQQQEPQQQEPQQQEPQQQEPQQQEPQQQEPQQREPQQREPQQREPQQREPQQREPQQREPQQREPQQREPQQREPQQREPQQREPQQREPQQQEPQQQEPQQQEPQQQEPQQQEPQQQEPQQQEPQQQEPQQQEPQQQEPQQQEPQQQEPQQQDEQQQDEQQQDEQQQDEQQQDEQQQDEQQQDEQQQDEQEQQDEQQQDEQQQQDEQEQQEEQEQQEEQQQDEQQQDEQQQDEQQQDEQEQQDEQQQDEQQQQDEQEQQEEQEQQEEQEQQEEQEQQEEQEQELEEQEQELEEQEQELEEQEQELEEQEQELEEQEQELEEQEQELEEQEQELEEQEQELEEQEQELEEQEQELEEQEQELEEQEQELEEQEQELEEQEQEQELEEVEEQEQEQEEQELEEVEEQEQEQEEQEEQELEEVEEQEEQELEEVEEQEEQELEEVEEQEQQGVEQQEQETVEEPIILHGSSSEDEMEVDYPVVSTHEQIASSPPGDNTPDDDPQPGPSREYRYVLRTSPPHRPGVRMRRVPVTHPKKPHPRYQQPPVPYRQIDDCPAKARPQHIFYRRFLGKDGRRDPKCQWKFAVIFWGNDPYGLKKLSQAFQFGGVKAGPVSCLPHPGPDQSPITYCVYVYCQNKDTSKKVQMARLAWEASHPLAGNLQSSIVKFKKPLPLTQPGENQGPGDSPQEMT
row,SMILES,inhibition
1,CC(C)C(=O)Nc1ccc2c3c(cccc13)CC2,22.9% (active)
2,CC(=O)Nc1cccc(-c2nc3ccccc3s2)c1C,55.2% (active)
3,COc1ccc(C2N=C(N)N=C(N)N2c2ccccc2)cc1OC (configuration not stated),-6.16%
4,CCc1c(C)nc2ncnn2c1N1CCC(C(=O)NCc2ccc3c(c2)OCO3)CC1,0.84%
5,CC1=NN(C(=O)c2ccccc2Br)C(O)(c2cccnc2)C1 (configuration not stated),-0.482%
6,Cc1cccn2c(CN(C)C3CCCc4ccccc43)c(C(=O)N3CCOCC3)nc12 (configuration not stated),3.32%
7,CN(Cc1ccc(CNC[C@H]2O[C@@H](n3cnc4c(N)ncnc43)[C@H](O)[C@@H]2O)o1)S(C)(=O)=O,1.32%
8,COc1ccc(C(=O)Nc2c(N)nc(SCC(=O)Nc3ccc(C(C)=O)cc3)[nH]c2=O)cc1,2.95%
9,COc1ccc(NC(=O)CN(C)C(=O)c2cc(C3CC3)nn2-c2ccccc2)cc1,-290%
10,O=S(=O)(Nc1cc(Cl)ccc1N1CCOCC1)c1ccccc1Cl,16.7% (active)
11,O=C1C2(c3ccccc3)CN(CCCO)CC1(c1ccccc1)CN(CCCO)C2,1.07%
12,COc1ccc(OC)c(C(=O)c2coc3ccc(O)c(CN4CCOCC4)c23)c1,-2.58%
13,C[C@H](CO)N1C[C@H](C)[C@H](CN(C)C(=O)Nc2ccc(C(F)(F)F)cc2)Oc2c(NC(=O)c3ccncc3)cccc2C1=O,0.195%
14,CN(CC(=O)Nc1cccc(F)c1)C(=O)C1CC(=O)N(CCc2ccccc2)C1 (configuration not stated),-5.92%
15,Cc1onc(-c2ccccc2Cl)c1C(=O)OCC(=O)c1ccccc1,4.43%
16,O=C(Nc1ccccc1)/C(=C\c1ccco1)NC(=O)c1ccco1,4.48%
17,COC(=O)c1ccc(S(=O)(=O)N2CCC(c3nc4ccccc4o3)CC2)cc1,1.89%
18,Cn1c(C(=O)OC(C(=O)NC2CCCCC2)c2ccccn2)cc2sccc21 (configuration not stated),-2.12%
19,CC(C)CC(=O)Nc1cc(C(F)(F)F)ccc1N1CCOCC1,3.7%
20,CC1(C)N=C(c2ccccn2)C(C)(C)N1O,3.45%
21,COc1cccc(NC(=O)CN(C)C(=O)c2cc(C3CC3)nn2-c2ccccc2)c1,"559% [above what the read-out allows, likely interference] (active)"
22,CCc1ccc2nc3sc(C(=O)Nc4nnc(CC)s4)c(N)c3cc2c1,-1.19%
